Shown are actives, neighbours in structure and some others; about 4.6% of the full set was active somewhere.
TRb-SRC2 inh: inhibitors of human thyroid hormone receptor beta-SRC2 interaction | TRbeta-SRC2 peptide binding, fluorescence polarization; receptor liganded with 1 µM T3 | Potency, µM (titrated, usually from 106 µM), usual class: inhibitors | actives 0.065% (n = 280,000) | P10828; also: nearly all actives have a fitted effect of over 50% in size
Target sequence (P10828 whole entry, looked up): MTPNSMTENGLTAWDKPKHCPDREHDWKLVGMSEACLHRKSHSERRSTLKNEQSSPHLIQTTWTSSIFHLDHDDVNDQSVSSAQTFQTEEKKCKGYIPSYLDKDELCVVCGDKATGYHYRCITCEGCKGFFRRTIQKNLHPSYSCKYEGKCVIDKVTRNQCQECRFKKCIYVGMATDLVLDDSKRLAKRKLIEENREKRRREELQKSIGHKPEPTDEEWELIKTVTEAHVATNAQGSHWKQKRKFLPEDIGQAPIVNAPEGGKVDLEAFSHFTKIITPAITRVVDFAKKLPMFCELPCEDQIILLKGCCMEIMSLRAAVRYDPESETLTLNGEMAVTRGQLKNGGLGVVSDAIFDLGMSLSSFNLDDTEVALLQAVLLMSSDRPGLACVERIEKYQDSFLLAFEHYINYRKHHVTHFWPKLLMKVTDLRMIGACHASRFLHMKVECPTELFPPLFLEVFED
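Binding of a 20-amino-acid Texas Red SRC2 peptide (20 nM) to TRb ligand-binding domain (0.6 uM) with agonist T3 at 1 uM was followed by fluorescence polarization after a 5 hr room-temperature incubation.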
Tau fluor counter: counter-screen for tau fibril formation inhibitors; tau K18 P301L Alexa594 fluorescence, heparin fibrillization; actives 0.93% (n = 280,000); Potency, µM (highest dose often 57.7 µM); AID 1463; also: nearly all actives have a fitted effect of over 55% in size
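Human K18 P301L tau (15 uM unlabeled plus 0.24 uM Alexa 594-labeled, final) in 100 mM sodium acetate pH 7 was mixed with compound and 20 uM heparin and incubated 6 hr at 37 C.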
Tau FP inhib: inhibitors of human tau fibril formation; P10636; K18 P301L tau heparin fibrillization, Alexa594 FP, 6 h; Potency, µM (top dose mostly 57.7 µM), most hits filed as inhibitors; actives 0.39% (n = 280,000); AID 1468; also: nearly all actives have a fitted effect of over 55% in size
Target sequence (P10636 561-689 P618L limits assumed): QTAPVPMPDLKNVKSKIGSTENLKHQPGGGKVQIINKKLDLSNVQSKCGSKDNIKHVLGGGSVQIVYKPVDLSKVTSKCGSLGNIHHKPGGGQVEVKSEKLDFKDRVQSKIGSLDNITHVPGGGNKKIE
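Recombinant K18 P301L […], labeled with Alexa 594 at 0.24 uM over 15 uM unlabeled; heparin inducer 20 uM final; 37 C, 6 hr; FP endpoint.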
TR SRC2 fluor cs: counter-screen for TRb-SRC2 inhibitors: fluorescence interference; Potency, µM (highest dose often 106 µM); actives 0.29% (n = 280,000); TRb/SRC2 Texas Red total fluorescence interference; active = well fitted curve in either direction with a large enough effect; inconclusive = small, poorly fitted or top-dose-only effect
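Human TRβ ligand-binding domain (0.6 uM) and Texas Red SRC2 peptide (20 nM) in Tris buffer with 1 uM T3 and 5% DMSO were incubated with pinned compound for 5 hr at ambient temperature. Total fluorescence was computed as S + 2P (555/632 nm).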
PNC inhibitor: inhibitors of perinucleolar compartment assembly; PC3M PTB-GFP, PNC prevalence imaging, 16 h; active compounds read low; activity change (PNC), negative = inhibition, % at 10 µM; actives 3.1% (n = 140,000);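 active = readout at or below -70, meaning at least 70% loss of cells showing the perinucleolar compartment, a nuclear body marking cancer cells; inconclusive = readout between -30 and a set limit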
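Read-out is percentage of cells bearing a perinucleolar compartment, from automated 20x imaging of fixed, Hoechst-stained PC3M PTB-GFP cells. Cells were seeded 4 h, then exposed 16 h to compound (23 nl of library stock) in duplicate plates.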
Tau fibril ThT: inhibitors of human tau fibril formation, thioflavin T binding; recombinant tau K18 P301L (four-repeat tau fragment), heparin-induced fibrillization, ThT fluorescence; actives 2.1% (n = 270,000); P10636; Potency, µM (top dose mostly 57.4 µM), actives largely listed as inhibitors; also: nearly all actives have a fitted effect of over 55% in size
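Recombinant human tau K18 fragment […] carrying P301L, 15 uM unlabeled plus 0.24 uM Alexa 594-labeled, was fibrillized with 20 uM heparin in 100 mM sodium acetate pH 7 for 6 hr at 37 C; 30 uM ThT fluorescence read after 1 hr.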
Large screens that a line does not name were inactive; [ ] = remark or other dose. Unless noted, calls follow the shape of the dose curve; as a rule, active = well fitted curve in the direction sought with a large enough effect; inconclusive = small, poorly fitted or top-dose-only effect, or another doubt; inactive = no such curve, though single readings can be large; an effect the other way counts as inactive or inconclusive.

O=C(Nc1nc2c(s1)CCCC2)c1cccnc1	none
Cc1cc(SCC(=O)N/N=C/c2ccc(O)cc2O)c(C)cc1Br	Tau fluor counter 16µM[quencher], PNC inhibitor inconclusive, Tau fibril ThT inconclusive
COc1cc(NCCCC(C)N)c2ncccc2c1 (stereo not given)	TRb-SRC2 inh 28.2µM, Tau fluor counter inconclusive, Tau FP inhib inconclusive, TR SRC2 fluor cs 44.7µM[fluorescent], Tau fibril ThT 25.1µM
COc1ccc(-c2nn(-c3ccccc3)cc2/C=N/NC(N)=S)cc1OC	Tau fluor counter inconclusive, PNC inhibitor -112
CC1=Nc2cc(C(=O)O)ccc2Sc2c(C)ccc(C)c21	none (no result: PNC inhibitor)
Cc1c(-c2cccc(NC(=O)Nc3ccc(Cl)cc3)c2)nc2ncccn12	Tau fluor counter 10µM[quencher], Tau FP inhib 20µM (no result: PNC inhibitor)
O=C(NC1=C(Nc2ccc(Cl)cc2)C(=O)c2ccccc2C1=O)c1ccccc1	Tau fluor counter inconclusive, Tau fibril ThT 18µM
CCn1c2ccccc2c2cc(C3C(C#N)=C(N)Oc4n[nH]c(COC)c43)ccc21 (stereo not given)	Tau fluor counter inconclusive, PNC inhibitor inconclusive, Tau fibril ThT 16µM
CC(=O)Nc1c(O)nc(SCC(=O)Nc2ccc(C(C)=O)cc2)[nH]c1=O	Tau fibril ThT inconclusive
O=C1/C(=C/c2ccccc2[N+](=O)[O-])COc2ccccc21	Tau fluor counter inconclusive, Tau FP inhib inconclusive, Tau fibril ThT 13µM (no result: PNC inhibitor)
Cc1ccc(NCC(O)C(O)C(O)CO)c(N=Nc2ccccc2)c1C (stereo not given)	Tau fluor counter 13µM[quencher], Tau fibril ThT 2.5µM (no result: PNC inhibitor)
Oc1ccc(/C=N/Nc2ccc(C(F)(F)F)cn2)cc1	Tau fluor counter 11µM[quencher], Tau fibril ThT inconclusive (no result: PNC inhibitor)
Cc1cc(C)c2c(NC(=O)c3ccccc3)c(C(=O)Nc3ccc(F)cc3)sc2n1	none (no result: PNC inhibitor)
Cc1ccc(CSc2nnc(-c3cccs3)n2C)cc1	PNC inhibitor -100
CCOCCCNCc1c(Cl)cccc1Cl	none
CC1(C)CC(=O)C(C=NCCCO)=C(O)C1	PNC inhibitor -87
O=C(N/N=C/c1cccs1)C1CC(=O)N(c2ccccc2)C1 (stereo not given)	PNC inhibitor inconclusive, Tau fibril ThT inconclusive
O=C(NC12CC3CC(CC(C3)C1)C2)c1ccc(-c2ccc(Br)cc2)o1	none
O=C(NNC(=O)c1cccnc1SCc1cccc([N+](=O)[O-])c1)c1ccc(F)cc1	PNC inhibitor -87.3
CC1CCc2nn(CC(=O)NCCN3CCOCC3)cc2C1 (stereo not given)	PNC inhibitor -82
O=C(Nc1ccc(CN2CCOCC2)cc1)c1ccc(-c2ccc(Br)cc2)o1	Tau fluor counter inconclusive
O=S(=O)(CC(CN1CCCC1)N1CCCC1)c1ccc2ccccc2c1 (stereo not given)	PNC inhibitor -100, Tau fibril ThT inconclusive
O=P(O)(CCc1ccccc1)CN1CCCCC1	PNC inhibitor -82
CCCc1[nH]nc2c1C(c1cccnc1)C(C#N)=C(N)O2 (stereo not given)	Tau fluor counter inconclusive, Tau FP inhib inconclusive, Tau fibril ThT 18µM
O=C(CCC(=O)N1CCN(c2ccc(O)cc2)CC1)c1ccc(Br)cc1	Tau fibril ThT inconclusive (no result: PNC inhibitor)
Cc1ccc(C2(C)NC(=O)N(CCOc3ccccc3)C2=O)cc1 (stereo not given)	none
COc1ccc(/C=C2/SC(=S)N(n3c(C)ccc3C)C2=O)cc1	TRb-SRC2 inh inconclusive, TR SRC2 fluor cs inconclusive
CCOC(=O)C1CCN(CC(O)COc2ccc(C(C)(C)CC)cc2)CC1 (stereo not given)	PNC inhibitor -80.6
O=C(c1c(O)c2ccccc2oc1=O)C1CCCCC1	none
CC1=NN(C(N)=S)C(=O)C1N=Nc1ccc(O)cc1 (stereo not given)	Tau fibril ThT 13µM (no result: PNC inhibitor)
COc1cc2c(cc1NC(=S)Nc1cccc(C(F)(F)F)c1)oc1ccccc12	Tau fluor counter 13µM[quencher], Tau FP inhib inconclusive, Tau fibril ThT inconclusive
COc1ccc(NC(=S)NNc2ccc([N+](=O)[O-])cc2S(=O)(=O)Nc2ccc(C)cc2C)cc1	Tau fluor counter 14µM[quencher], PNC inhibitor inconclusive, Tau fibril ThT 32µM
C/C(=C\C(=O)c1ccccc1)Nc1ccc(O)cc1	TRb-SRC2 inh inconclusive, Tau fluor counter inconclusive, Tau fibril ThT inconclusive
COc1ccc(Cc2nnc(N=Nc3c(O)[nH]c4ccc(Br)cc34)[nH]c2=O)cc1	Tau fibril ThT 16µM (no result: PNC inhibitor)
CCOC(=O)C1=C(C)NC(=O)NC1c1ccc([N+](=O)[O-])o1 (stereo not given)	none (no result: PNC inhibitor)
CCc1ccccc1NC(=O)N1CCc2ccccc21	Tau fibril ThT inconclusive (no result: PNC inhibitor)
COCCNC(=O)C1CC2Cn3c(nc4ccccc43)C2N1C (stereo not given)	none (no result: PNC inhibitor)
O=C1C(=O)c2ccccc2C([O-])=C1[n+]1ccccc1	Tau fibril ThT inconclusive (no result: PNC inhibitor)
COc1ccc(NS(=O)(=O)c2cccc(C(=O)N/N=C(\C)c3ccncc3)c2)cc1	PNC inhibitor -91
Cc1cc(C)cc(OCC2CNC(=O)O2)c1 (stereo not given)	none (no result: PNC inhibitor)
CCC(CC)C(=O)OCc1cc(=O)n2nc(C3CCCCC3)sc2n1	Tau fibril ThT inconclusive (no result: PNC inhibitor)
CCOc1ccccc1C(=O)NCC(=O)O	none (no result: PNC inhibitor)
CC(C)OP(=O)(OC(C)C)C(Nc1ccc([N+](=O)[O-])cc1)c1cccc([N+](=O)[O-])c1 (stereo not given)	none (no result: PNC inhibitor)
Cc1cc(C)cc(N(CCC(=O)O)S(=O)(=O)c2ccc(Cl)cc2)c1	PNC inhibitor inconclusive
